Screening data from PubChem BioAssay.
This is a sample that favours compounds with a hit; in the whole collection about 1.8% have one here.
PDI turbidity: PDI (human) enzyme inhibition. PDI insulin aggregation turbidity, A650, 90 min. P07237. 350,000 tested, 0.052% active. inhibition, % at 10 µM;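 active means mean inhibition across replicates of 30% or more, whatever share of single replicates reach that level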
Target sequence (P07237 whole entry, looked up): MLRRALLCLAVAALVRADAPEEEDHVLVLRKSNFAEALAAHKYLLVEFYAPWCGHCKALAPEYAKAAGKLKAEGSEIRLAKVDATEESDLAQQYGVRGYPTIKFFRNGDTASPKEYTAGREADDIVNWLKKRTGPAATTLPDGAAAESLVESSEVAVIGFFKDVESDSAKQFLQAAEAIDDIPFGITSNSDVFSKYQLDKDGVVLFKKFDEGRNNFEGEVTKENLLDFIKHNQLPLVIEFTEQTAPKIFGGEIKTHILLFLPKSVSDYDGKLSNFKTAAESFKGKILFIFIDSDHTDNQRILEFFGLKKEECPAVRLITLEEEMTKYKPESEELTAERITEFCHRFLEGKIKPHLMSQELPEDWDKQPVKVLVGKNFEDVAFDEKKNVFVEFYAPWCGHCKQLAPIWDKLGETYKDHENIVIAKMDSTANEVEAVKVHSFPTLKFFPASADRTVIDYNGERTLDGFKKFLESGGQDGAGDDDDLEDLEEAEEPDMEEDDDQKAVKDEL
AF4-AF9 inh: MLL-AF4/AF9 protein interaction inhibition; AlphaScreen, biotin-AF4 peptide binding to FLAG-AF9; inhibition, % at 10 µM; 350,000 tested, 0.47% active; AID 651704;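 active means every replicate reaching a set inhibition limit, whatever the replicate mean, cut at about 25% in these data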;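 further: 0% = plate neutral control median and 100% = total signal loss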
ERAP1 HTS inh: blocks human ERAP1 aminopeptidase activity; Q9NZ08; recombinant ERAP1, Leu-AMC fluorescence, 60 min; inhibition, % at 10.7 µM; 340,000 tested, 0.15% active; AID 652197;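 active means mean replicate inhibition of at least 30%, or all replicates individually reaching that 30% level; inactive means mean below 30% and not every replicate reaching it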;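 further: 0% = neutral control wells and 100% = L-leucinethiol positive control wells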
ERp5 inh: inhibitors of human ERp5; inhibition, % at 9.99 µM; 350,000 tested, 0.05% active; ERp5 insulin aggregation, absorbance 650 nm, 90 min; AID 651711;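 active means mean replicate inhibition above about 25%, with every replicate also reaching it, limit read from the data, passing the limit was not always enough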
DENV2 CPE: inhibitors of DENV2 cytopathic effect | DENV2-infected cells, cytopathic effect rescue, plate reader | CPE inhibition, % at 9.99 µM | 350,000 tested, 1.7% active | AID 651640; in the data active means CPE inhibition above about 20%, passing the limit was not always enough; tested in BHK-21 cells;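 further: 0% = median of neutral control wells and 100% = median of positive control wells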
Numbers without * were called inactive; ? = inconclusive; . = not tested or not shown; ! = not active in a repeat.

SMILES | PDI turbidity | AF4-AF9 inh | ERAP1 HTS inh | ERp5 inh | DENV2 CPE
CN1C2CCC1/C(=C/c1cccn1C)C(=O)/C2=C\c1cccn1C | 1 | 43* | 12 | 3 | ?
COc1ccc(CC(=O)c2ccc(O)cc2O)cc1 | . | 0 | -1 | 3 | 76*
Cn1c(-c2ccccc2)cc(=NNS(C)(=O)=O)c2cc(S(=O)(=O)O)ccc21 | 8 | -5 | 37* | -5 | 3
CN1CCN(C(=O)C[C@H]2C[C@H]3c4cc(NC(=O)C5CCOCC5)ccc4O[C@H]3[C@H](CO)O2)CC1 | . | 1 | 0 | -4 | -3
Cc1cccc(OCc2nc(-c3ccc(-n4cccc4)cc3)no2)c1 | -3 | -10 | 1 | -6 | 6
CSc1ccccc1OCc1cc(C(=O)N2CCN(c3ccccc3)CC2C)no1 (stereo unspecified) | 3 | -1 | -2 | -3 | -3
O=S(=O)(c1ccc(F)cc1)N1CCN(c2ncccn2)CC1 | -3 | -2 | . | 3 | 1
COc1cccc(S(=O)(=O)N(C)C[C@H]2Oc3cc(C#CCC(C)C)ccc3S(=O)(=O)N([C@H](C)CO)C[C@H]2C)c1 | . | -4 | 0 | 1 | ?
COc1ccc(CC(N)c2csc(NC(=O)c3ccc(OC)cc3)n2)cc1 (stereo unspecified) | 4 | -3 | 1 | -1 | 37*
CN1CCN(c2ccc(-c3cc(NC=O)c4ncc(-c5ccc(F)cc5)n4c3)cc2)CC1 | -15 | 38* | 0 | 1 | 17
COc1ccc(NC(=O)N[C@@H]2CC[C@@H](CCn3cc(-c4ccccc4)nn3)O[C@H]2CO)cc1 | . | 1 | 2 | 3 | 8
O=C(C[C@H]1CC[C@@H]2[C@H](COC[C@@H](O)CN2C(=O)Nc2cccc(F)c2)O1)NCCCN1CCOCC1 | . | -2 | -2 | 7 | -10
C[C@@H]1CN([C@H](C)CO)S(=O)(=O)c2ccc(C#C[C@@H](C)O)cc2O[C@H]1CN(C)Cc1ccccn1 | . | -3 | 1 | -6 | 30*
COc1ccc(CN(C)C[C@H]2OCCCC[C@H](C)Oc3ccc(NC(=O)Nc4c(C)noc4C)cc3C(=O)N([C@H](C)CO)C[C@@H]2C)cc1 | . | -1 | -7 | 2 | 9
Cc1cnc(NC(=O)C2CC(=O)N(c3cccc(Cl)c3)C2)s1 (stereo unspecified) | -1 | -2 | -2 | -1 | 33*
CO[C@@H](CCO)[C@@H](O)c1ccc(O)c(F)c1 | . | 0 | -3 | 0 | 8
CC=Cc1ccc2n(c1=O)C[C@@H]1[C@@H](CO)[C@H](C(=O)NCc3cc(F)cc(F)c3)[C@H]2N1S(C)(=O)=O (mixture of isomers) | . | 1 | -1 | 1 | 5
CCCNC(=O)C[C@H]1CC[C@H]2[C@H](COc3ccc(NC(=O)c4cc(C)on4)cc3C(=O)N2C)O1 | . | -15 | -1 | 5 | 7
O=C(C[C@H]1CC[C@H]2[C@@H](COC[C@H](O)CN2C(=O)c2ccncc2)O1)Nc1ccc(-c2ccccc2)cc1 | . | 2 | 0 | 1 | -7
Cc1cc2c(=O)n(C)c(SCC(=O)Nc3ccc(F)cc3)nc2s1 | 12 | -2 | -2 | -2 | 37*
C[C@@H]1CN([C@H](C)CO)C(=O)c2cc(C#CC3CCCC3)cnc2O[C@H]1CN(C)S(=O)(=O)c1cccc(F)c1 | . | 2 | 0 | -4 | ?
CCC(=O)Nc1ccc2c(c1)C(=O)N(C)[C@H]1CC[C@@H](CC(=O)NCC3CC3)O[C@H]1CO2 | . | -4 | -2 | 36* | ?
C[C@H](CO)N1C[C@H](C)[C@H](CN(C)C(=O)Nc2ccccc2F)Oc2cc(-c3ccc(F)cc3)ccc2S1(=O)=O | . | -2 | -3 | 3 | 26*
C[C@@H]1CN([C@H](C)CO)C(=O)c2cc(NC(=O)Nc3ccc4c(c3)OCO4)ccc2O[C@@H](C)CCCCO[C@H]1CN(C)Cc1ccc2c(c1)OCO2 | . | 39* | -3 | 0 | 16
COc1ccc(NC(=O)Nc2ccc3c(c2)C(=O)N([C@H](C)CO)C[C@H](C)[C@@H](CN(C)S(=O)(=O)c2ccc(OC)cc2)O3)cc1 | 10 | 4 | -1 | 9 | 26*!
SMILES | PDI turbidity | AF4-AF9 inh | ERAP1 HTS inh | ERp5 inh | DENV2 CPE
COc1cc(F)cc(C2=CC(=O)C[C@H](c3ccc(F)cc3)C2)c1 | -6 | . | 0 | 8 | 26*
CC(C)c1ccccc1OCCCCN1CCCCC1 | -1 | . | -5 | 0 | 30*
O=C1NC[C@@H](Cc2ccc(O)cc2)N(CCCCC2CCCCC2)C1=O | . | -4 | 3 | 1 | 5
C[C@H](NC(=O)C[C@H]1CC[C@H](NS(=O)(=O)c2cccc(F)c2)[C@@H](CO)O1)c1ccccc1 | . | 7 | 1 | 0 | -6
CCCCCCCCCCCCCCCC[n+]1ccccc1 | ? | -3 | 75* | 7 | ?
CCCC(=O)N1CC2(C1)CN(C(=O)CN1CCOCC1)[C@@H](CO)c1c2c2ccc(OC)cc2n1C | . | 0 | 6 | 1 | 4
C/C=C/c1ccc([C@@H]2[C@@H](CN(CC)C(=O)CC)N(C(=O)C3CCC3)[C@H]2CO)cc1 | . | -3 | . | 3 | 25*
CC(=C\c1ccco1)/C=C(\C#N)C(=O)NCCc1c[nH]c2ccccc12 | 12 | 9 | 3 | 0 | 58*
CC(C)c1cn(CC[C@@H]2CC[C@H](NC(=O)C3CCOCC3)[C@@H](CO)O2)nn1 | . | 1 | -1 | 1 | 71*
CC=Cc1ccc2n(c1=O)C[C@H]1[C@H](CO)[C@@H](C(=O)NCc3ccccc3F)N[C@@H]21 (mixture of isomers) | . | 2 | 2 | -3 | 18
CCN1CCN(CC(=O)Nc2nc3ccc(C)cc3s2)CC1 | -3 | 1 | 2 | 0 | 25*
O=C(C1CCOCC1)N1[C@H](CO)[C@@H](c2ccccc2)C12CN(Cc1cccnc1)C2 | . | 3 | 8 | 3 | 97*
C(=C(c1ccccc1)c1ccccc1)c1ccccn1 | -1 | 1 | -3 | 7 | 54*
CC(C)(O)C#Cc1ccc([C@H]2[C@@H](CO)N3CCCCN(C(=O)c4ccc(F)cc4)C[C@H]23)cc1 | . | -3 | 4 | 0 | 19
COc1ccc(N2CCN(C(=O)CN3CCN(C(c4ccccc4)c4ccccc4)CC3)CC2)cc1 | -1 | . | . | . | .
